Measured values from PubChem BioAssay (NCI).
The panel holds about 83,000 compounds, 20% with a hit somewhere; the sample as a whole holds those more often.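 Cells were grown in 96-well plates and exposed to the test compound at a single concentration for 48 hours; results are reported as percent growth, with values below 10 considered active.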 Active and inactive are the calls of the source.

What follows are molecules tested on SK-OV-3 ovarian (assay: NCI-60 one-dose screen, 48 h (100 = growth as untreated, 0 = no growth, -100 = all killed)). Conditions: 10 µM unless noted.

**Q.** Which growth does the source give for `CC(C)CCN(CCCNc1c2c(nc3ccccc13)CCCC2)CCC(C)C` here?
**A.** The growth was 94.3% (inactive).

**Q.** For `O=C(CC(O)c1ccncc1)c1ccccc1` (stereo not given), which growth is on record?
**A.** Its growth is 41.9% (inactive).

**Q.** For `Nc1c(C(=O)Nc2cccc([N+](=O)[O-])c2)sc2nc3c(cc12)C(O)CCC3` (stereo not given), which growth is on record?
**A.** The growth was 46.3% (inactive).

**Q.** Which growth does the source give for `CCN(CC)CCSc1c2ccc(Cl)cc2nc2ccc(OC)cc12` here?
**A.** Its growth is 86.5% (inactive).

**Q.** With `CNC(=O)Cc1nc(-c2cccc(NS(=O)(=O)c3c(F)cccc3F)c2F)c(-c2ccnc(Nc3ccccc3)n2)s1` as the molecule, how does the growth read?
**A.** The growth was 29.9% (inactive).

**Q.** How did the growth turn out when `CC(=O)Nc1ccc(S(=O)(=O)N2C(=O)CCC2C(=O)Nc2ccccc2)cc1` (stereo not given) was run?
**A.** Its growth is 57.5% (inactive).

**Q.** Which growth does the source give for `Nc1cccc2c1CN(C1CCC(=O)NC1=O)C2=O` (stereo not given) here?
**A.** Its growth is 93.1% (inactive).

**Q.** `C=CC(=O)N[C@H](/C=C/C(=O)OCC)Cc1ccc(-c2cc(Cl)cc(Cl)c2)cc1` was tested. Which growth did it give?
**A.** The growth was 94.6% (inactive).

**Q.** With `CCOC(=O)CC(C#N)(CC(=O)OCC)C(=O)OCC` as the molecule, how does the growth read?
**A.** Its growth is 117% (inactive).

**Q.** How did the growth turn out when `CCN(CC)CCCNc1nc(C)cc(Nc2ccc3nc(C)cc(N)c3c2)n1` was run?
**A.** The growth was 89.9% (inactive).

**Q.** With `O=c1cc(C2NCCc3c2[nH]c2ccccc32)c2c(ccc3ccccc32)o1` (stereo not given) as the molecule, how does the growth read?
**A.** Its growth is 5.15% (active).

**Q.** `Nc1nc(N)c2nc(CNc3ccc(C(=O)CC(CCC(=O)O)C(=O)O)cc3)cnc2n1` (stereo not given) was tested. Which growth did it give?
**A.** The growth was 52% (inactive).

**Q.** Which growth does the source give for `O=C1Nc2cc(Cl)ccc2/C1=C/c1ccc(N2CCOCC2)s1` here?
**A.** Its growth is 113% (inactive).

**Q.** How did the growth turn out when `O=S(=O)(NCCCNc1nccc(-c2c(-c3ccccc3)nc3sccn23)n1)c1ccc(F)cc1` was run?
**A.** The growth was 59.1% (inactive).

**Q.** How did the growth turn out when `O=Nc1c(-c2c(O)[nH]c3ccc([N+](=O)[O-])cc23)[nH]c2ccc(O)cc12` was run?
**A.** The growth was -9.52% (active).
